Measurements: PubChem BioAssay (NCATS)
Inconclusive results are not listed. Where a call stands in place of a potency, no number is given. Calls of active or inactive are those of the source. Calls come from the whole dose curve; as a rule, active = well fitted cell-killing curve with a large enough effect; inconclusive = small, poorly fitted or top-dose-only effect; inactive = no such curve, though single readings can be large or run the other way.

Assay: qHTS of pediatric cancer cell lines to identify multiple opportunities for drug repurposing: Primary screen for NB1643 cells (AID 1347099); note: nearly all actives have a fitted effect of over 50% in size
Details: NB1643 neuroblastoma viability, CellTiter-Glo luminescence, 48 h; series mostly up to 46 µM
Source text: Drug repurposing or repositioning has been offered as a strategy for drug development in oncology programs. This approach has special potential for childhood cancers and other rare or orphan diseases, where the expected return on new drug development has been a disincentive to pharmaceuticals. […] In this project we exploit the poly-pharmacology of drugs to discover new indications via phenotypic screening of a panel of 19 well-characterized cell lines derived from solid tumors seen in children and adolescents. The goal is to identify approved drugs with previously unrecognized anticancer properties that has the potential to reveal new mechanisms and biological processes involved in carcinogenesis or drug resistance. We employed a titration-based paradigm (quantitative high-throughput screening or qHTS), where all compounds were tested at multiple concentrations for their effect on cell viability. Concentration-response curves (CRCs) were derived directly from the primary screen, and both potency and efficacy values were used to identify compounds with robust bioactivity profiles. We screened the NIH Chemical Genomics Center (NCGC) Pharmaceutical Collection (NPC) and Mechanism Interrogation Plate (MIPE) small molecule collections of approved and investigational compounds against these cell lines; and measured metabolically active cells after 48 hours of compound treatment as a proxy for cell viability. […] Assay Submitter: Nathalia J. Martinez, National Center for Advancing Translational Sciences, National Institutes of Health, Rockville, MD, USA; email: natalia.martinez@nih.gov Shen, M et al. Quantitative high-throughput phenotypic screening of pediatric cancer cell lines identifies multiple opportunities for drug repurposing. Oncotarget 2017 Dec 19;9(4):4758-4772. PMID 29435139.
The cells were obtained from University of North Carolina (UNC), Pediatric Preclinical Testing Program (PPT), and Coriell Institute (CI). qHTS cell viability assay: Cells were assayed in growth media at a density of 500-1,000 cells/well. Five microliters of cells were dispensed into 1,536-well, white, solid-bottom, TC-treated plates (Greiner Bio One) using a multidrop dispenser and incubated at 37 degrees C, 5% CO2, under a humidified atmosphere for 5 hours. Twenty-three nanoliters of compounds and controls (neutral control DMSO or positive control bortezomib at final concentration of 2.3 µM) were subsequently transferred by Kalypsys pintool. For primary screens, the MIPE collection was tested at 11-point dilutions (final concentrations range from 0.78 nM to 46 µM) and the NPC collection at 8-point dilutions (final concentrations range from 0.59 nM to 46 µM). Compounds tested in follow-up screens were assayed at 11-point dilutions. Cells were incubated for 48 hours, followed by addition of 3 µL of CellTiter-Glo (Promega). After a 15 min incubation at room temperature, samples were analyzed for luminescence intensity using a ViewLux High-throughput CCD imager equipped with clear filters.
Potency is the fitted concentration of half-maximal effect.

Structure (SMILES)	Potency
C1CCC(NC2CCCCC2)CC1	inactive
O=C(O)CNC(=O)c1c(O)c2ccccc2n(Cc2ccccc2)c1=O	inactive
CC(C)NCC(O)c1ccc([N+](=O)[O-])cc1 (stereo not given)	inactive
S=C(SSC(=S)N1CCCCC1)N1CCCCC1	0.0944 µM (active)
CC(C)N(CCNC(=O)CN1CCCC1=O)C(C)C	inactive
CC1(C)CC/C(=C/c2ccc(Cl)cc2)C1(O)Cn1cncn1 (stereo not given)	inactive
CCNC(=O)CC1N=C(c2ccc(Cl)cc2)c2cc(OC)ccc2-n2c(C)nnc21 (stereo not given)	14.8 µM (active)
COc1ccc2c(c[n+](C)c3c4cc5c(cc4ccc23)OCO5)c1OC	7.43 µM (active)
C[C@]12COC(=O)C[C@@H]1CC[C@@H]1[C@H]2CC[C@@]2(C)[C@H]1CC[C@]2(C)O	inactive
CC(C)Oc1cccc(NC(=O)c2ccccc2C(F)(F)F)c1	inactive
CC(C)(C)[C@]1(O)C[C@@H]2OC(=O)C[C@@]23C(=O)O[C@@H]2OC(=O)[C@H](O)C213 (stereo not given in full)	inactive
Oc1ccc2c3c1O[C@H]1c4[nH]c5c(c4C[C@@]4(O)[C@@H](C2)N(CC2CC2)CC[C@]314)C[C@@]1(O)[C@H]2Cc3ccc(O)c4c3[C@@]1(CCN2CC1CC1)[C@H]5O4	inactive
CCC(=O)O[C@@H]1C=C2CCC3C(CCC4(C)C3CC[C@@H]4OC(=O)CC)C2CC1 (stereo not given in full)	inactive
O=S(=O)(CC1CS1)c1ccc(Oc2ccccc2)cc1 (stereo not given)	18.7 µM (active)
Cc1ccc(Cl)c(O)c1	inactive
CC1(N2CCC(n3c([C@@H]4CCCNC4)nc4ccccc43)CC2)CCCCCCC1	inactive
CSCC[C@@H](NC(=O)[C@@H](Cc1ccccc1)NC(=O)CNC(=O)CNC(=O)[C@@H](N)Cc1ccc(O)cc1)C(=O)O	inactive
Nc1ccc(Sc2ccc(N)cc2)cc1	inactive
CC(C)N[C@@H]1CCn2c(=O)[nH]c3cccc(c32)[C@@H]1O	4.18 µM (active)
Nc1ccc(Cl)cc1N	inactive

Structure (SMILES)	Potency
COc1ccc(C(=O)c2c(C)n(CCN3CCOCC3)c3cc(I)ccc23)cc1	14.8 µM (active)
CC(=O)N(C)c1cccc(-c2ccnc3c(C(=O)c4cccs4)cnn23)c1	inactive
Cc1c(N)nc([C@H](CC(N)=O)NC[C@@H](N)C(N)=O)nc1C(=O)N[C@H](C(=O)N[C@@H](C)[C@H](O)[C@@H](C)C(=O)N[C@@H](C(=O)NCCc1nc(-c2nc(C(=O)NCCC[S+](C)C)cs2)cs1)[C@@H](C)O)C(O[C@H]1O[C@H](CO)[C@H](O)[C@@H](O)[C@@H]1O[C@H]1O[C@H](CO)[C@@H](O)[C@H](OC(N)=O)[C@H]1O)c1cnc[nH]1 (stereo not given in full)	1.66 µM (active)
CC(C)(C)c1cc(C=C(C#N)C#N)cc(Br)c1O	4.69 µM (active)
CS(=O)(=O)c1ccc(C(=O)C2C(=O)CCCC2=O)c([N+](=O)[O-])c1	0.001 µM (active)
Nc1c(Cl)c(Cl)c(Cl)c(Cl)c1Cl	inactive
C[C@@]12OC(=O)[C@]1([C@@H](O)[C@@H]1C=CCCC1)NC(=O)[C@H]2CCCl	0.0743 µM (active)
C=CC(=O)NCNC(=O)C=C	inactive
Nc1ccc([N+](=O)[O-])cc1	inactive
COC(=O)c1cncn1C(C)c1ccccc1 (stereo not given)	inactive
C#CC1(O)CCC2C3CCC4=CC(=O)CCC4(C)C3CCC21C (stereo not given)	23.5 µM (active)
Cc1nc(-c2ccc(-c3ccc(C(=O)N4CCc5cc6c(cc54)C4(CCN(C)CC4)CO6)cc3)c(C)c2)no1	inactive
Fc1cc(Br)ccc1CBr	inactive
CN[C@@H]1Cc2cccc3[nH]c(=O)n(c23)C1	inactive
CN[C@@H](C)[C@H](O)c1ccccc1	inactive
O=C(O)C(Cl)Cl	inactive
CCOC(=O)c1cncn1[C@H](C)c1ccccc1	inactive
O=S(=O)(O)C(F)(F)C(F)(F)C(F)(F)C(F)(F)C(F)(F)C(F)(F)C(F)(F)C(F)(F)F	inactive
Nc1ccc(Cl)cc1	inactive
CC(=Cc1csc(C)n1)[C@@H]1C[C@H]2O[C@]2(C)CCC[C@H](C)[C@@H](O)[C@@H](C)C(=O)C(C)(C)[C@@H](O)CC(=O)O1	inactive
